tim23-1 inh = inhibits growth of tim23-1 mutant yeast; S. cerevisiae tim23-1 growth, BacTiter-Glo luminescence, 24 h; inhibition, % at 20 µM; 330,000 compounds, 1.3% hits; AID 463212;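 active means growth inhibition of the mutant yeast at or above 50%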;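 further: temperature-sensitive mutant grown at 25 °C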
PfHsp90 yeast 2 = reduces growth (ATP signal) of yeast expressing P. falciparum Hsp90 | S. cerevisiae expressing PfHsp90, BacTiter-Glo ATP, 48 h; yeast lacking PDR1 and PDR3 efflux regulators | inhibition, % at 9.4 µM | 310,000 compounds, 0.32% hits;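 active means every replicate shows inhibition above about 80%, whatever the replicate mean, limit read from the data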
tim10-1 inh = tim10-1 yeast growth inhibition; S. cerevisiae tim10-1 ts strain growth, BacTiter-Glo, 24 h; inhibition, % at 20 µM; 330,000 compounds, 2.2% hits; AID 463190;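 active means inhibition of at least 40%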;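 further: mutant grown at 25 °C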
TIM10 inh = TIM10 yeast growth inhibition; S. cerevisiae TIM10 strain growth, BacTiter-Glo luminescence, 24 h; inhibition, % at 10 µM; 330,000 compounds, 1.4% hits; AID 463195;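 active means inhibition of 40% or more at the single tested concentration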;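 further: wild-type TIM10 isogenic control strain grown at permissive 25 °C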
V-ATPase pH = regulators of yeast V-ATPase proton transport | S. cerevisiae, pHLuorin cytosolic pH fluorescence | response, % at 10 µM | 350,000 compounds, 0.37% hits; in the data active means response mostly above about 7.3%, no sharp cut-off; inactive means mostly below about 5.4%; further: actives read high
tim10-1 conf = tim10-1 yeast growth inhibition, confirmed; shares compounds with tim10-1 inh; S. cerevisiae tim10-1 ts strain growth, BacTiter-Glo, 24 h; inhibition, % at 20 µM; 7,400 compounds, 56% hits;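 active means inhibition of yeast growth at or above a set limit in either of two repeat tests at 20 µM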;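 further: tim10-1 mutant grown at permissive 25 °C to find synthetic lethal compounds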
TIM10 conf = confirmation of TIM10 yeast growth inhibitors; shares compounds with TIM10 inh; inhibition, % at 10 µM; 4,600 compounds, 63% hits; S. cerevisiae tim10 strain growth, BacTiter-Glo luminescence, 24 h; AID 463215;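 active means inhibition of yeast growth at or above a set limit in either of two replicates at 10 µM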; further: this counterscreen used the strain with wild-type TIM10
Of the large screens only hits and unclear results are named; the others gave an inactive call (follow-up assays come after a bar, where shown). Only some compounds are listed: those with a hit (about 3.7% of all), similar ones and a draw of the others.

O=C(COc1cccc(C(F)(F)F)c1)Nc1ccc(S(=O)(=O)N2CCCCC2)cc1	tim10-1 inh 43.3, TIM10 inh 44.9 | tim10-1 conf 49.3 | TIM10 conf 59.0
CC(C)[C@@H]1CC[C@@H](C)c2c(-c3ccccc3)n[nH]c21	tim10-1 inh 40, TIM10 inh 46 | tim10-1 conf inactive | TIM10 conf 49
O=C(COC(=O)c1ccc([N+](=O)[O-])s1)NC(=O)NCc1ccccc1	tim10-1 inh 69.9, TIM10 inh 70.1 | tim10-1 conf 51.8 | TIM10 conf 70.7
Clc1ccc2c(N/N=C/c3cccnc3)ccnc2c1	tim10-1 inh 51, TIM10 inh 71 | tim10-1 conf 57 | TIM10 conf 79
Cc1ccc(NCCC(=O)c2cccs2)cc1C	none
Cc1nc(CN2CCN(C(=O)NC3(c4ccccc4)CC3)CC2)cs1	none
COc1cc(Cl)c(C)cc1NC(=O)CSc1nc2ccccc2o1	none
CN1CCc2c(C#N)c(N3CCCCC3)nc(NCc3ccccc3)c2C1	tim10-1 inh 48.3, TIM10 inh 43.0 (no result: PfHsp90 yeast 2) | tim10-1 conf 31.9 | TIM10 conf inactive
Cc1ccc(C)c(S(=O)(=O)N2CCN(c3nc(-c4cccnc4)nc4ccccc34)CC2)c1	none
CC1CCCCN1S(=O)(=O)c1ccc(NC(=O)c2ccco2)cc1 (configuration not stated)	tim10-1 inh 53.4, TIM10 inh 41.8 (no result: PfHsp90 yeast 2) | tim10-1 conf 35.9 | TIM10 conf inactive
COc1cc(NC(=S)NC(=O)c2ccco2)ccc1NC(=O)C(C)C	none
COc1cc(C(=O)ON=C2C=C(C)C(=O)C(C)=C2)cc(OC)c1OC	none
CCOC(=O)Cc1csc(NC(=S)NC(=O)c2ccccc2)n1	tim10-1 inh 47.0, TIM10 inh 50.7 | tim10-1 conf inactive | TIM10 conf 35.3
O=C(CCCN1C(=O)/C(=C/c2ccccc2Cl)SC1=S)NCCCN1CCOCC1	tim10-1 inh 44.1, TIM10 inh 43.5 | tim10-1 conf 41.1 | TIM10 conf 46.2
COc1ccc(CCn2c(N)c(C(=O)NCc3ccco3)c3nc4ccccc4nc32)cc1	none
COc1ccccc1CNC(=O)CSc1nnc2c(n1)[nH]c1ccc(F)cc12	none
Cc1ccc2cc3cc(C(=O)NCCCN4CCc5ccccc5C4)oc3nc2c1	tim10-1 inh 50.7, TIM10 inh 64.2 | tim10-1 conf 34.8 | TIM10 conf inactive
CN1CCN(c2ccccc2NC(=S)NC(=O)c2cc3ccccc3o2)CC1	tim10-1 inh 40.3, TIM10 inh 97.8 | tim10-1 conf inactive | TIM10 conf inactive
NC(=O)c1cc([N+](=O)[O-])ccc1NCc1ccc(N)cc1	tim10-1 inh 57, TIM10 inh 54 | tim10-1 conf 48 | TIM10 conf 65
CC(C)c1ccc(N2C(=O)CC(Sc3ncn[nH]3)C2=O)cc1 (configuration not stated)	tim10-1 inh 45.6, TIM10 inh 69.3 | tim10-1 conf 51.9 | TIM10 conf 62.5
CCCCn1c(CCC)nc([N+](=O)[O-])c1Sc1ccc(Cl)cn1	tim10-1 inh 44, TIM10 inh 49 | tim10-1 conf 40 | TIM10 conf 42
CC1CCCC(NC(=O)Nc2cccs2)C1C (configuration not stated)	tim10-1 inh 55.5, TIM10 inh 56.3 | tim10-1 conf 65.2 | TIM10 conf 52.5
Cc1ccc(C)c2[nH]c(=O)c(CCNC(=O)CCc3ccccc3)cc12	none
COCCCNCCCOc1ccc(Cl)cc1C(C)(C)C	none
Nc1nnnn1/N=C/C(Br)=C/c1ccccc1	tim10-1 inh 46.4, TIM10 inh 55.3 | tim10-1 conf 47.7 | TIM10 conf 52.6
CCOC(=O)c1c(CSC(=N)N)n(-c2ccc(Br)cc2)c2cc(Br)c(OC(C)=O)cc12	none (no result: tim23-1 inh, PfHsp90 yeast 2, tim10-1 inh, TIM10 inh)
N#Cc1ccc(C#Cc2ccc3oc4ccccc4c(=O)c3c2)cc1	none
O=C1C=C(c2ccccc2)C(c2ccccc2)C1O (configuration not stated)	none (no result: tim23-1 inh, tim10-1 inh, TIM10 inh)
Cc1ccccc1NC(NC(=O)c1cccs1)C(Cl)(Cl)Cl (configuration not stated)	tim10-1 inh 43, TIM10 inh 47 | tim10-1 conf 49 | TIM10 conf 51
COC(=O)C1=C(C)N(Cc2ccccc2)C(=NCc2ccccc2)N[C@H]1c1cccc(F)c1	none
COc1ccc(O)c(/C=N/Nc2nc(C)cc(-c3ccccc3)n2)c1	tim10-1 inh 43.3, TIM10 inh 41.9 | tim10-1 conf 39.9 | TIM10 conf 46.8
O=C(NC(=S)Nc1cccc([N+](=O)[O-])c1)C1CCCC1	tim10-1 inh 54, TIM10 inh 47 | tim10-1 conf 45 | TIM10 conf 52
Cc1cc(Br)c2c(c1)/C(=C/C(=O)c1cccs1)C(=O)N2	PfHsp90 yeast 2 87.8, tim10-1 inh 47.4, TIM10 inh 49.9 | tim10-1 conf 33.9 | TIM10 conf 68.1
COCCn1c(N)c(N(Cc2ccccc2)C(=O)C2=COCCO2)c(=O)[nH]c1=O	none
Cc1cc(C(=O)Nc2ccc(S(=O)(=O)N3CCCC3)cc2)cs1	tim10-1 inh 43.8, TIM10 inh 55.8 | tim10-1 conf 40.1 | TIM10 conf 36.1
COc1ccccc1C/C(N)=N/OC(=O)COc1cccc(C)c1	tim10-1 inh 43.0, TIM10 inh 51.1 | tim10-1 conf inactive | TIM10 conf inactive
O=C(Nc1ccc2c(c1)OCO2)C1CCCN(c2nc3ccccc3s2)C1 (configuration not stated)	tim10-1 inh 48.0, TIM10 inh 44.7 | tim10-1 conf 35.5 | TIM10 conf 37.8
O=C(N/N=C/c1ccc([N+](=O)[O-])o1)c1cc2c(ccc3ccccc32)o1	none (no result: tim23-1 inh, tim10-1 inh, TIM10 inh)
CC(C)c1nc2oc3c(NCC4CCCO4)ncnc3c2c2c1CCC2 (configuration not stated)	tim10-1 inh 45.5, TIM10 inh 45.5 (no result: PfHsp90 yeast 2) | tim10-1 conf inactive | TIM10 conf inactive
Nc1ccccc1NC(=O)NC(=O)c1ccccc1	none
COC(=O)C1=C(C(=O)OC)[C@]2([C@H]3CCCCN[C@@H](Cc4ccccc4)C(=O)N3Cc3ccccc3)C=C[C@H]1O2	none
Cn1nnnc1Sc1ncnc2scc(-c3ccc(F)cc3)c12	none
COc1cccc(/C=N/Nc2ncnc3scc(-c4ccccc4)c23)c1OC	tim10-1 inh 46.1, TIM10 inh 40.2 | tim10-1 conf 42.9 | TIM10 conf 31.3
